# Source: PubChem BioAssay (NCATS)
# Results filed as inconclusive are left out. A call without a number means that no potency is given here. Some structures have more than one record in an assay (separate samples or runs), and their calls can disagree. Active and inactive are the calls of the source. Unless noted, calls come from the whole dose curve; as a rule, active = well fitted curve in the direction sought with a large enough effect; inconclusive = small, poorly fitted or top-dose-only effect, or another doubt; inactive = no such curve, though single readings can be large; an effect the other way counts as inactive or inconclusive.
# How the values were obtained:
# [1] = system: Zika virus NS2B-NS3 protease; assay: Primary screen GU AMC qHTS for Zika virus inhibitors (AID 1347154); note: nearly all actives have a fitted effect of over 70% in size
# Procedure, shortened: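 Unlinked Zika NS2B hydrophilic domain–NS3 protease complex at 25 nM in 10 mM Tris-HCl pH 8.0, 0.01% Tween 20, with an AMC peptide substrate. Fluorescence change (340/450 nm) over 15 min at room temperature, normalized to controls, fitted to 4-parameter Hill.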
# [2] = Counterscreen qHTS for small molecule stabilizers of the endoplasmic reticulum resident proteome: GLuc-NoTag assay (AID 1508627);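 note: SH-SY5Y cells given compound then 100 nM thapsigargin to empty ER calcium; series mostly up to about 76 µM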
# Procedure, shortened: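 SH-SY5Y cells stably expressing constitutively secreted GLuc without SERCaMP tag, exposed to compound for 19 hr, then to 100 nM thapsigargin for 4 hr at 37C. Medium luciferase was read by coelenterazine luminescence without lysis.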
# [3] = Confirmatory qHTS for small molecule stabilizers of the endoplasmic reticulum resident proteome: Secreted ER Calcium Modulated Protein (SERCaMP) assay (AID 1508628); note: nearly all actives have a fitted effect of over 40% in size; note: potency is the fitted concentration of half-maximal effect
# Procedure, shortened: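 SH-SY5Y cells stably expressing GLuc-SERCaMP, treated 16 h with compound (primary 1.53, 7.67, 38.3 uM; confirmation 11 concentrations, up to 76.6 uM), then 100 nM thapsigargin for 4 h. Secreted Gaussia luciferase in medium read by coelenterazine luminescence.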
# [4] = Cell Viability qHTS for small molecule stabilizers of the endoplasmic reticulum resident proteome (AID 1508629); settings: cell viability counter-screen, 100 nM thapsigargin for final 4 h;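 note: human SH-SY5Y neuroblastoma cells carrying the GLuc-SERCaMP reporter; compound exposure about 46 h in total before the viability read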
# [5] = biological target: Calcium and integrin-binding protein 1 (Homo sapiens) (UniProt Q99828); assay: Primary qHTS for Identification of Calcium Integrin Binding Protein 1 (CIB1) Competitor (AID 1508620)
# Procedure, shortened: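 Fluorescence polarization competition: GST-tagged CIB1 (1 uM final) preincubated with compound 15 min at room temperature, then FITC-labelled alphaIIb peptide (100 nM final) added. After 15 min at room temperature, polarization read at Ex 480/Em 540.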
# [6] = NCATS anti-infectives library activity on HEK293 viability as a counter-qHTS vs the C. elegans viability qHTS (AID 1745854);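 note: HEK293 cells exposed to compounds for 24 hr before the viability read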
# Procedure, shortened: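 HEK293 cells (1,500/well) exposed 24 hr at 37C to 1:5 titrations, up to 41.7 uM final; counter-screen to a C. elegans viability qHTS. Viability by CellTiter-Glo luminescence after 10 min at room temperature; digitonin as control.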
# [7] = biological target: Glutathione peroxidase 1 (Homo sapiens) (UniProt P07203); assay: Primary qHTS Assay for Inhibitors of Recombinant Selenoprotein Glutathione Peroxidase 1 (GPX1) (AID 1845191); note: nearly all actives have a fitted effect of over 65% in size
# Procedure, shortened: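 GR-coupled assay: compounds preincubated 30 min at room temperature with GPX1, then reaction started with CHP; final 10 nM GPX1, 1 mM GSH, 0.5 mM CHP, 0.5 mM NADPH, 100 nM GR, 0.01% BSA, pH 7.5 Tris buffer. NADPH fluorescence (340/450 nm) read at 0 and 15 min.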
# [8] = biological target: Phospholipid hydroperoxide glutathione peroxidase GPX4 (Homo sapiens) (UniProt P36969); assay: Primary qHTS Assay for Inhibitors of Recombinant Selenoprotein Glutathione Peroxidase 4 (GPX4) (AID 1845192); settings: outcome: dose series up to 50 µM unless noted; note: nearly all actives have a fitted effect of over 65% in size
# Procedure, shortened: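 GR-coupled assay: recombinant GPX4 preincubated 30 min with compound at room temperature; final 200 nM GPX4, 1 mM GSH, 0.5 mM cumene hydroperoxide, 0.5 mM NADPH, 100 nM GR, 0.01% BSA, pH 7.5 Tris. NADPH fluorescence (340/450 nm) read at 0 and 15 min.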
# [9] = biological target: Cytochrome P450 1A2 (Homo sapiens) (UniProt P05177); assay: p450-cyp1a2 (AID 410; calls by dose curve; note: potency is the fitted concentration of half-maximal effect)
# Procedure, shortened: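 20nM CYP1A2 with 100uM Luciferin-ME (at Km) in 100mM KPO4; compound preincubated 10 min, NADPH regeneration added, 60 min at room temperature. Luciferin quantified by luminescence after detection reagent; normalized to 57 uM furafylline.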
# [10] = biological target: Glucocorticoid receptor (Homo sapiens) (UniProt P04150); assay: GR-GFP Redistribution (AID 450;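 active = compounds whose dose series gives a full or clear partial fitted curve of increased nuclear translocation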; note: potency is the fitted concentration of half-maximal effect); settings: U2OS GR-GFP nuclear translocation, laser cytometry, 2 h
# [11] = biological target: Glucocorticoid receptor (Homo sapiens) (UniProt P04150); assay: GR-EFC Redistribution (AID 451; calls by dose curve; note: potency is the fitted concentration of half-maximal effect); settings: CHO-K1 GR-EFC translocation, beta-gal luminescence, 2 h
# Procedure, shortened: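 CHO-K1 cells expressing nuclear EA and GR-ED fragments of b-gal; compounds titrated up to 46 uM final, 2 h at 37 C. GR nuclear translocation read as complemented b-gal luminescence after 1 h RT detection.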
# [12] = biological target: Mitogen-activated protein kinase 10 (Mus musculus) (UniProt Q61831); assay: JNK3 AlphaScreen Assay (AID 530; active = well fitted curve in either direction with a large enough effect, not every such curve was filed as active;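 note: kinase came from lysate of stimulated human HepG2 cells; signal reports phosphorylation of biotinylated GST-cJun 1-79 at Ser73 with 10 µM ATP; series mostly up to about 57 µM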)
# Procedure, shortened: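 Pre-activated (IL-1β/TNFα) JNK3 in HepG2 lysates phosphorylates biotin-GST-cJun(1-79), 10 uM ATP; anti-phospho-cJun(Ser73) AlphaScreen read at room temperature, pH 7.6 Tris buffer. Compounds pre-incubated 15 min as titrations.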
# [13] = biological target: Cytochrome P450 2D6 (Homo sapiens) (UniProt P10635); assay: qHTS Assay for Inhibitors and Substrates of Cytochrome P450 2D6 (AID 891); note: potency is the fitted concentration of half-maximal effect; nearly all actives have a fitted effect of over 60% in size
# Procedure, shortened: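 Human CYP2D6 (5 nM) with 30 uM Luciferin-ME EGE (at Km) in 100 mM KPO4, compound preincubated 10 min, then NADPH regeneration system for 60 min at room temperature. Luciferin read by luminescence; normalized to 1.43 uM quinidine.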
# [14] = biological target: DNA dC->dU-editing enzyme APOBEC-3G (Homo sapiens) (UniProt Q9HC16); assay: qHTS for inhibitors of Vif-A3G interactions: Validation (AID 588379)
# Procedure, shortened: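 HeLa cells stably expressing Vif and A3G-eYFP, 700 cells/well, incubated overnight at 37 deg C, then exposed to compound overnight at 37 deg C. Inhibition of Vif-mediated degradation read as increased yellow fluorescence (Ex 488/Em 500-530) by laser-scanning cytometry.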
# [15] = Primary qHTS for small molecule stabilizers of the endoplasmic reticulum resident proteome: Secreted ER Calcium Modulated Protein (SERCaMP) assay (AID 1508630)
# Procedure, shortened: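 GLuc-SERCaMP-expressing SH-SY5Y cells, pretreated 16 h with compound, are challenged with thapsigargin to empty ER calcium stores; after 4 h, coelenterazine is added directly to the medium and luminescence is imaged.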
# [16] = qHTS to identify inhibitors of the type 1 interferon - major histocompatibility complex class I in skeletal muscle: primary screen against the NCATS Mechanism Interrogation Plate v5.0 (MIPE) Libary (AID 1347411); note: nearly all actives have a fitted effect of over 65% in size
# Procedure, shortened: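 Immortalized human myoblasts (C25cl48) with HiBit knocked into endogenous HLA-B*08:01 were stimulated with 4 ng/ml IFN-beta and given compounds in 11-point 1:3 titration from 46 uM. After 24 h at 37 C, lytic HiBiT luminescence was read.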
# [17] = Primary qHTS for inhibitors of nuclear receptor binding SET domain protein 2 (NSD2) in an isogenic RCH-ACV NSD2 p.E1099K mutant (9B) (AID 1645876); note: potency is the fitted concentration of half-maximal effect; nearly all actives have a fitted effect of over 70% in size
# [18] = Primary qHTS for inhibitors of nuclear receptor binding SET domain protein 2 (NSD2) in an RCH-ACV wild type WT cells (2C) (AID 1645877); note: potency is the fitted concentration of half-maximal effect; nearly all actives have a fitted effect of over 70% in size
# [19] = qHTS drug screen for cell cycle checkpoint inhibitors in PARPi-resistant BRCA-mutant ovarian cancer cell lines. (AID 1963452; calls by dose curve); settings: PEO1/OlaR viability, CellTiter-Glo luminescence, 96 h, stronger effect = lower value
# Procedure, shortened: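 PEO1, PEO4 and PEO1/OlaR ovarian cancer cells, 600 per well, exposed 96 h at 37C to a dilution series. Viability read by CellTiter-Glo luminescence, normalized to DMSO and empty wells; activity summarized as Z-AUC.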
# Sequence of Calcium and integrin-binding protein 1 (Homo sapiens) (Q99828 whole entry, looked up): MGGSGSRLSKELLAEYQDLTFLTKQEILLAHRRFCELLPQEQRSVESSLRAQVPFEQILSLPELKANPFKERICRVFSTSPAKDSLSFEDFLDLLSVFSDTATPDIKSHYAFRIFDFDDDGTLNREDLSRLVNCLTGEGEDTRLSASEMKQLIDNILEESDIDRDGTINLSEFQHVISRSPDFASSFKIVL
# Sequence of Phospholipid hydroperoxide glutathione peroxidase GPX4 (Homo sapiens) (P36969 whole entry, looked up): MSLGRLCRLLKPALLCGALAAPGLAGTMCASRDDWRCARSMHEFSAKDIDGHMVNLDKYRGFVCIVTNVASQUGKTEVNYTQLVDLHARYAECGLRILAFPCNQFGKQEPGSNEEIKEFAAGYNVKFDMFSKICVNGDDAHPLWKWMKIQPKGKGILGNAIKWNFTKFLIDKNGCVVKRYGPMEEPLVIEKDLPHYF
# Sequence of Glucocorticoid receptor (Homo sapiens) (P04150 whole entry, looked up, the tested form may be a part): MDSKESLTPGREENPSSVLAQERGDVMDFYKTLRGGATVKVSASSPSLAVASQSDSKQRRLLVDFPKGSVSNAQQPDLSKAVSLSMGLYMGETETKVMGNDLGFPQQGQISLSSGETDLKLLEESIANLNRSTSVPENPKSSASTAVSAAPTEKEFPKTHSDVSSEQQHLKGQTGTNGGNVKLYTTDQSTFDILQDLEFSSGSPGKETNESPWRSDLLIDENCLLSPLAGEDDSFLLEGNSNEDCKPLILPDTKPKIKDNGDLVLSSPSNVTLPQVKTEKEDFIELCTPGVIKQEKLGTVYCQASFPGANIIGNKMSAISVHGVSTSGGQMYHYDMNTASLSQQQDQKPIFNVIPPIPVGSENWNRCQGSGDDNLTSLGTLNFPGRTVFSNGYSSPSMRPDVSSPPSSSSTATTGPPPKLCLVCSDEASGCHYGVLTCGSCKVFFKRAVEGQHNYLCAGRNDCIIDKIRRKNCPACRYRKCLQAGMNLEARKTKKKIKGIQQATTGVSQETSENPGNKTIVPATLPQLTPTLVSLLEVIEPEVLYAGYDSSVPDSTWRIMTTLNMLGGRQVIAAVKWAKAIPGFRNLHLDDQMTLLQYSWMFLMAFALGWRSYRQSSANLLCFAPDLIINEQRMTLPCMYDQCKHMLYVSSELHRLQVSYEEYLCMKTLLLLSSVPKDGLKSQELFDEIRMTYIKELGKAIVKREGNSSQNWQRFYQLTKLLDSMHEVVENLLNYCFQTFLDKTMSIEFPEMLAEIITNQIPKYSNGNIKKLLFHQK
# Sequence of Glutathione peroxidase 1 (Homo sapiens) (P07203 whole entry, looked up): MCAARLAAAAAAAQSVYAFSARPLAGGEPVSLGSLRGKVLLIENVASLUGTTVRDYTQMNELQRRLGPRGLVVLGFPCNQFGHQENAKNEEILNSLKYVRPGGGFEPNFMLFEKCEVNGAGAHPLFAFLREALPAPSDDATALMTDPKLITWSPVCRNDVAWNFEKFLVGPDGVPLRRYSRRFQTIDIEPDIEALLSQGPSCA
# Sequence of Cytochrome P450 2D6 (Homo sapiens) (P10635 whole entry, looked up): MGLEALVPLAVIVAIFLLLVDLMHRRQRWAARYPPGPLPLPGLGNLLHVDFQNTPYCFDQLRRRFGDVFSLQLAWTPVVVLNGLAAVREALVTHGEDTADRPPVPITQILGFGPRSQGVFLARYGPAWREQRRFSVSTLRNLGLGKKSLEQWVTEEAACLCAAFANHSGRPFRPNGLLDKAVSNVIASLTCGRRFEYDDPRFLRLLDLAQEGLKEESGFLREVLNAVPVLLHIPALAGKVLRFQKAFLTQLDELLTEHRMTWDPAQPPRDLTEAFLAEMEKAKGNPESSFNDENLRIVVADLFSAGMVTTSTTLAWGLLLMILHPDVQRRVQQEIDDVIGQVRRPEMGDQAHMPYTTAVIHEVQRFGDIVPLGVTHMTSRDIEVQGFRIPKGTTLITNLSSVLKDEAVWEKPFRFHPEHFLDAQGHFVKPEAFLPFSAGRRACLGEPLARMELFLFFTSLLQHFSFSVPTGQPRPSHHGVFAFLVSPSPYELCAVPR
# Sequence of Cytochrome P450 1A2 (Homo sapiens) (P05177 whole entry, looked up): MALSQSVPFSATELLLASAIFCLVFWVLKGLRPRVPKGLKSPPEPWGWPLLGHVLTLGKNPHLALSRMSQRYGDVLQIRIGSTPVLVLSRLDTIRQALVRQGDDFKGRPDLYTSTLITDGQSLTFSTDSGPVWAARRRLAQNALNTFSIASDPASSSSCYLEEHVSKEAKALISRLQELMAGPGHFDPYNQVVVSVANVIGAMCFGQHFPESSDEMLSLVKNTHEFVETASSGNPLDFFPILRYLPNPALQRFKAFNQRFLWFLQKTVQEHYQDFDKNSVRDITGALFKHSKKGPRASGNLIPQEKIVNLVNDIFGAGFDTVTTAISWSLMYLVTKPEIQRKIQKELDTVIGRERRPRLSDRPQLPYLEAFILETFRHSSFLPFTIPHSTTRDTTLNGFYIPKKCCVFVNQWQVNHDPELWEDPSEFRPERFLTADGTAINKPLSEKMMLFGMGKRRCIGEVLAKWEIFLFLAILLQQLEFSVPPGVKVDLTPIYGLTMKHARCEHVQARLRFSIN
# Sequence of DNA dC->dU-editing enzyme APOBEC-3G (Homo sapiens) (Q9HC16 whole entry, looked up): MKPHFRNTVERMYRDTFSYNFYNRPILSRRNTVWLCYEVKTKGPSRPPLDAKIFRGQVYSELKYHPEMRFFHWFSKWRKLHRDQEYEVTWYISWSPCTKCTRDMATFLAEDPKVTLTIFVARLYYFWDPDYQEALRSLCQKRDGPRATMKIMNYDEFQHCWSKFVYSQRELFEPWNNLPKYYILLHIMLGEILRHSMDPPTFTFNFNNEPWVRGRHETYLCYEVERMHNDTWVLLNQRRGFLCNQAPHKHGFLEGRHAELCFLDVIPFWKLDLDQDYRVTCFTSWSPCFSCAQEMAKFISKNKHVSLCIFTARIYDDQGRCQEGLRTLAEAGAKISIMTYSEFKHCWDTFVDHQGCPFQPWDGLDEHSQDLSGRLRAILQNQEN
structure (smiles),measurement,setting,value
N#Cc1cc2c(OCC(O)CN3CCN(C(c4ccccc4)c4ccccc4)CC3)cccc2[nH]1 (centres undefined),Potency,[1],inactive
same,Potency,[2],inactive
same,Potency,[3],3.98 µM (active) and inactive
same,max response,[4],3.24% (inactive)
COc1ccc(C2Sc3ccccc3N(CCN(C)C)C(=O)[C@@H]2OC(C)=O)cc1 (some centres undefined),Potency,[1],inactive
same,Potency,[2],inactive
same,Potency,[3],31.6 µM (active) and inactive
CN(C)/C(N)=N/C(=N)N,outcome,[1],inactive
same,outcome,[5],inactive
same,outcome,[6],inactive
same,Potency,[7],inactive
same,outcome,[8],inactive [setting not given]
COC(=O)c1ccccc1NC(=O)c1ccc(F)cc1,Potency,[9],0.2 µM (active)
same,Potency,[10],> 46 µM (inactive)
same,Potency,[11],> 46 µM (inactive)
same,Potency,[12],inactive
same,Potency,[13],5.01 µM (active)
same,Potency,[14],inactive
same,Potency,[1],inactive
same,outcome,[5],inactive
same,Potency,[15],inactive
COc1ccc(S(=O)(=O)N(CCO)c2ccccc2CN(C)C/C=C/c2ccc(Cl)cc2)cc1,Potency,[1],inactive
same,Potency,[16],inactive
same,Potency,[17],7.42 µM (active)
same,Potency,[18],8.33 µM (active)
same,Potency,[8],inactive
same,Z-AUC,[19],-0.289 (inactive)
same,Z-AUC,[19]; measured here: PEO1 parental Z-AUC,-0.166
same,Z-AUC,[19]; measured here: PEO4 Z-AUC,0.482
